Results filed as inconclusive are left out. A number with no mark means an inactive call. The source made the active and inactive calls. Calls come from the whole dose curve; as a rule, active = well fitted cell-killing curve with a large enough effect in the repeat runs; inconclusive = weak or mixed curves, or effect the other way; inactive = flat fitted curve, though single readings scatter.
% is set by controls: 0 for no effect and ±100 for the full control effect.
Note: nearly all actives have a fitted effect of over 45% in size.

The first assay is described as follows: qHTS assay to identify small molecule agonists of the constitutive androstane receptor (CAR) signaling pathway - cell viability counter screen (AID 1224836). The conditions noted are these: HepG2-CYP2B6-hCAR viability, CellTiter-Fluor, 23 h, PK11195 added to every well; series mostly up to 92.4 µM. The gist of the method: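 HepG2 cells stably carrying hCAR and a CYP2B6-2.2kb reporter; 15-concentration compounds plus PK11195 (final 0.75 uM), 23 hr at 37 C/5% CO2. Viability read by CellTiter-Fluor fluorescence.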
A general note: Quantitative high-throughput screening tests each substance at several concentrations.
Turning to `CC/C=C\CCOC(C)OCC` (stereo not drawn), the result was inactive.

For the compound `CC(=O)C1CCCCC1=O` (stereo not drawn), the compound was called inactive.

As for `CC(C)(C)C(=O)c1ccccc1`, the compound was classed as inactive.

For the compound `O=C(c1ccccc1)C1(O)CCCCC1`, the call was inactive.

As for `CC1(C)OC[C@@H](COC(=O)CCc2ccc(OC[C@@H](O)CNCCNC(=O)N3CCOCC3)cc2)O1`, the compound was called inactive.

`CCCCCCC1CCC(=O)O1` (stereo not drawn): the compound was called inactive.

In the case of `CCCCN(CCC(=O)OCC)C(C)=O`, the compound was called inactive.

On to `CCCCCCCCCCCCCCCCCCO`, for which the compound was classed as inactive.

Take `C[N+]12CCC(CC1)C(OC(=O)C(O)(c1ccccc1)c1ccccc1)C2` (stereo not drawn): the call was inactive.

For `Clc1cc(Cl)cc(Cl)c1`, the call was inactive.

With `CC1=NN(c2cccc(S(=O)(=O)O)c2)C(=O)C1`, the outcome was inactive.

Take `CN(C)CCN(C)CCN(C)C`: the compound was called inactive.

Take `Cc1cc(C)c(N=Nc2c(O)c(S(=O)(=O)O)cc3cc(S(=O)(=O)O)ccc23)cc1C`: the viability change, negative = cytotoxic was -15.6% [at 8.39 µM].

Take `C[N+](C)(C)CCCCCCCCCC[N+](C)(C)C`: the call was inactive.

Regarding `NC(=O)N[C@@H](CCC(=O)O)C(=O)O`, the outcome was inactive.

A further assay is described as follows: qHTS assay to identify small molecule antagonists of the constitutive androstane receptor (CAR) signaling pathway - cell viability counter screen (AID 1224837). The conditions noted are these: HepG2-CYP2B6-hCAR viability, CellTiter-Fluor, 23 h, co-treated with 50 nM CITCO; series mostly up to 92.4 µM. The gist of the method: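 Using CellTiter-Fluor, viability is scored in HepG2 cells stably carrying hCAR and a 2.2kb CYP2B6 reporter after 23 hr compound exposure across 15 concentrations, with CITCO present at 50 nM.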
`O=S(=O)(O)c1cccc2c(S(=O)(=O)O)cccc12`: the outcome was inactive.

For the compound `COc1ccnc(CS(=O)c2nc3cc(OC(F)F)ccc3[nH]2)c1OC` (stereo not drawn), the result was inactive.

With `CCCO[Si](OCCC)(OCCC)OCCC`, the outcome was inactive.

`C=COCC1CCC(COC=C)CC1` (stereo not drawn): the outcome was inactive.

Turning to `CCCc1nn(C)c2c(=O)[nH]c(-c3cc(S(=O)(=O)N4CCN(C)CC4)ccc3OCC)nc12`, the outcome was inactive.

As for `CC1=CCC(O)(C(C)C)CC1` (stereo not drawn), the outcome was inactive.

As to `CCOC(=O)COC(=O)c1ccccc1C(=O)OCC`, the result was inactive.

For `CCC(C(=O)NC(=O)NC(C)=O)c1ccccc1` (stereo not drawn), the outcome was inactive.

Consider `O=C(CO)[C@@H](O)[C@H](O)[C@@H](O)CO`, for which the result was inactive.

`CN(C)[C@@H]1C(=O)C(C(=O)NCN2CCCC2)=C(O)[C@@]2(O)C(=O)C3=C(O)c4c(O)cccc4[C@@](C)(O)C3C[C@@H]12` (stereo partly drawn): the outcome was inactive.

For `CCCCOCCOC(=O)CCCCCCCCC(=O)OCCOCCCC`, the outcome was inactive.

In the case of `NC(=O)Cc1cccc2ccccc12`, the result was inactive.

For the compound `CO[Si](C)(OC)c1ccccc1`, the result was inactive.

Take `CCOC(=O)CCC(=O)OCC`: the outcome was inactive.

For the compound `O=C(O)CCSCCC(=O)O`, the outcome was inactive.

As for `CN1C(C)(C)CC(O)CC1(C)C`, the result was inactive.

For the compound `O=C1c2ccccc2C(=O)c2cc(O)ccc21`, the result was inactive.

With `C=CCOCC(O)CO` (stereo not drawn), the result was inactive.

Take `COc1cc(C(=O)OC(COCCC(C)C)CN2CCOCC2)cc(OC)c1OC` (stereo not drawn): the result was inactive.

For the compound `O=C(O)CCCC[P+](c1ccccc1)(c1ccccc1)c1ccccc1`, the result was inactive.

As for `Cc1cccc(C)c1NC(=O)CC12CCCN1CCC2`, the outcome was inactive.

For the compound `CC1=NS(=O)(=O)c2cc(Cl)ccc2N1`, the result was inactive.

Consider `CC(C)C(=O)OC(=O)C(C)C`, for which the outcome was inactive.

For `CC/C=C\CCOC(C)OCC` (stereo not drawn), the result was inactive.

On to `CC(=O)C1CCCCC1=O` (stereo not drawn), for which the outcome was inactive.

As to `CC(C)(C)C(=O)c1ccccc1`, the outcome was inactive.

As to `O=C(c1ccccc1)C1(O)CCCCC1`, the result was inactive.

For the compound `CC1(C)OC[C@@H](COC(=O)CCc2ccc(OC[C@@H](O)CNCCNC(=O)N3CCOCC3)cc2)O1`, the outcome was inactive.

Consider `CCCCCCC1CCC(=O)O1` (stereo not drawn), for which the result was inactive.

Turning to `CCCCN(CCC(=O)OCC)C(C)=O`, the outcome was inactive.

On to `CCCCCCCCCCCCCCCCCCO`, for which the result was inactive.

On to `C[N+]12CCC(CC1)C(OC(=O)C(O)(c1ccccc1)c1ccccc1)C2` (stereo not drawn), for which the result was inactive.

For the compound `Clc1cc(Cl)cc(Cl)c1`, the result was inactive.

Turning to `CC1=NN(c2cccc(S(=O)(=O)O)c2)C(=O)C1`, the result was inactive.

For the compound `CN(C)CCN(C)CCN(C)C`, the outcome was inactive.

Regarding `Cc1cc(C)c(N=Nc2c(O)c(S(=O)(=O)O)cc3cc(S(=O)(=O)O)ccc23)cc1C`, the activity change, negative = cytotoxicity was 0.232% [at 8.39 µM].

Turning to `C[N+](C)(C)CCCCCCCCCC[N+](C)(C)C`, the outcome was inactive.

As to `NC(=O)N[C@@H](CCC(=O)O)C(=O)O`, the outcome was inactive.

(Values after PubChem BioAssay (Tox21).)
